Laboratory results taken from PubChem BioAssay (EPA / NIEHS).
Where “and” joins values, the source holds several entries; their conditions need not be identical. Equal values may be shown once. Inconclusive results are not listed. Some structures have more than one record in an assay (separate samples or runs), and their calls can disagree. Calls of active or inactive are those of the source. The calls were made as follows, unless noted: active = hit-call score of the fitted dose curve at least 0.9, where 1 is the maximum; inconclusive = response in the unintended direction; inactive = score below 0.9.

Key:
[1] = ATG_GRE_CIS: Attagene CIS-FACTORIAL HepG2 Assay for human Glucocorticoid Response Elements (GRE) (AID 2282947; active = hit-call score of the fitted dose curve at least 0.9, where 1 is the maximum; inactive = score below 0.9); settings: HepG2 GRE cis-reporter, Attagene multiplex mRNA; actives raise or lower the signal
Method in brief: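 HepG2 cells transiently transfected with multiple cis-promoter reporter units measure endogenous TF activity; 24 h compound exposure. Reporter mRNA quantified by RT-PCR, FAM labelling, HpaI digestion and capillary electrophoresis; bidirectional fit vs DMSO baseline.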

[2] = target: Paired box protein Pax-6 (Homo sapiens) (UniProt P26367); assay: ATG_Pax6_CIS: Attagene CIS-FACTORIAL HepG2 Assay for human Paired Box 6 (PAX6) (AID 2282956; active = hit-call score of the fitted dose curve at least 0.9, where 1 is the maximum; inactive = score below 0.9); settings: HepG2 CIS-FACTORIAL PAX6 reporter transcription, RNA readout; actives raise or lower the signal
Method in brief: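 After twenty-four hours of chemical exposure, transfected HepG2 cells are harvested for RNA. Cis-promoter reporter transcripts are amplified, fluorescently labelled and sized by capillary electrophoresis, with gain and loss of signal scored against DMSO.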

[3] = ATG_RORE_CIS: Attagene CIS-FACTORIAL HepG2 Assay for human RAR-related Orphan Receptor Element (RORE) (AID 2282959; active = hit-call score of the fitted dose curve at least 0.9, where 1 is the maximum; inactive = score below 0.9); settings: HepG2 Attagene cis-factorial RORE reporter, mRNA; actives raise or lower the signal
Method in brief: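 HepG2 cells carrying transiently transfected cis-regulated reporter units; RORE-driven reporter mRNA quantified 24 h post-dosing by RT-PCR, 6-FAM primer extension, HpaI digestion and capillary electrophoresis. Bidirectional fit versus DMSO.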

[4] = target: Signal transducer and activator of transcription 3 (Homo sapiens) (UniProt P40763); assay: ATG_STAT3_CIS: Attagene CIS-FACTORIAL HepG2 Assay for human Signal Transducer and Activator of Transcription 3 (STAT3) (AID 2282963; active = hit-call score of the fitted dose curve at least 0.9, where 1 is the maximum; inactive = score below 0.9); settings: HepG2, Attagene cis-factorial STAT3 reporter transcription; actives raise or lower the signal
Method in brief: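 HepG2 cells transiently transfected with cis-element-driven multiple reporter transcription units; after 24 h chemical exposure, reporter mRNA measured by RT-PCR, 6-FAM primer-extension labelling, HpaI digestion and capillary electrophoresis. Bidirectional fitting versus DMSO baseline.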

[5] = ATG_M_19_TRANS: Attagene TRANS-FACTORIAL HepG2 Assay for M19 Transcription Factor (Internal Marker) (AID 2282974); settings: HepG2 Attagene TRANS-FACTORIAL M19 internal marker reporter
Method in brief: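 HepG2 transiently transfected with GAL4-UAS multiplex reporter constructs, exposed 24 h; reporter RNA quantified by RT-PCR, 6-FAM labeling, HpaI digestion and capillary electrophoresis; internal background marker fitted upward versus DMSO.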

[6] = target: Hepatocyte nuclear factor 4-alpha (Homo sapiens) (UniProt P41235); assay: ATG_HNF4a_TRANS: Attagene TRANS-FACTORIAL HepG2 Assay for human Hepatocyte Nuclear Factor 4 alpha (HNF4a) (AID 2282982); settings: HepG2 HNF4a transactivation reporter, mRNA readout
Method in brief: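 HepG2 cells transiently transfected with multiplexed GAL4-UAS reporter units responsive to chimeric NR-GAL4 proteins; compound exposure 24 h. Reporter mRNA quantified by RT-PCR, 6-FAM labelling, HpaI digestion and capillary electrophoresis; gain of signal versus DMSO baseline.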

[7] = ATG_M_32_TRANS: Attagene TRANS-FACTORIAL HepG2 Assay for M32 Transcription Factor (Internal Marker) (AID 2282984); settings: HepG2 Attagene TRANS M32 internal marker reporter;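 also: transcript level of a background control reporter unit measured by RT-PCR and capillary electrophoresis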
Method in brief: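 HepG2 cells transiently transfected with multiple GAL4-UAS reporter transcription units, dosed for 24 hours; reporter mRNA quantified by RT-PCR, 6-FAM primer extension, HpaI digestion and capillary electrophoresis. Gain-of-signal fitted versus DMSO baseline; internal background-control marker.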

[8] = target: Myc proto-oncogene protein (Homo sapiens) (UniProt P01106); assay: ATG_Myc_CIS: Attagene CIS-FACTORIAL HepG2 Assay for human Myelocytomatosis (Myc) Proto-Oncogene Transcription Factor (AID 2282990; active = hit-call score of the fitted dose curve at least 0.9, where 1 is the maximum; inactive = score below 0.9); settings: HepG2, Attagene cis-reporter transcription factor activity; actives raise or lower the signal
Method in brief: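 HepG2 cells transiently transfected with multiple cis-promoter-driven reporter transcription units, so endogenous TF activity is read. After 24 h compound exposure, reporter mRNA was quantified by RT-PCR, 6-FAM labelling, HpaI digestion and capillary electrophoresis; bidirectional fit versus DMSO.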

[9] = ATG_NRF2_ARE_CIS: Attagene CIS-FACTORIAL HepG2 Assay for human Nuclear Factor Erythroid 2 Related Factor 2 (NFR2) response to Antioxidant Response Elements (ARE) (AID 2282992; active = hit-call score of the fitted dose curve at least 0.9, where 1 is the maximum; inactive = score below 0.9;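 as to AC50: reporter mRNA level measured by RT-PCR and capillary electrophoresis fluorescence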); settings: HepG2 Attagene ARE/NRF2 reporter, transcription factor activity; actives raise or lower the signal
Method in brief: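 Cis-factorial assay: transfected HepG2 reporter library, 24 h dosing, mRNA readout via RT-PCR/CE; DMSO-referenced bidirectional analysis.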

[10] = target: human Peroxisome Proliferator-activated Receptor alpha (PPARa), PPARA (gene 5465) (UniProt Q07869); assay: ATG_PPARa_TRANS: Attagene TRANS-FACTORIAL HepG2 Assay for human Peroxisome Proliferator-activated Receptor alpha (PPARa) (AID 2283001)
Method in brief: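 HepG2 cells transiently transfected with multiplexed GAL4-UAS reporter units and chimeric NR-Gal4 constructs were dosed for 24 h. Reporter mRNA was measured by RT-PCR with fluorescent labelling and capillary electrophoresis; gain of signal fitted against DMSO.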

[11] = TOX21_p53_BLA_p2_viability: Viability Assessment in the Tox21 HCT-116 p53 Agonism Beta-lactamase Assay, Phase 2 (AID 2283591);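 also: compound exposure lasted 16 h at 37 °C; actives lower the ATP signal meaning cytotoxicity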
Method in brief: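 HCT-116 p53-bla cells (4000/well) rested 5 h at 37C, then received compounds in DMSO (217-fold dilution) for 16 h at 37C, 5% CO2. After the CCF4 read, CellTiter-Glo was added; ATP luminescence was read after 30 min at room temperature.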

[12] = target: Cellular tumor antigen p53 (Homo sapiens) (UniProt P04637); assay: TOX21_p53_BLA_p2_ratio: Tox21 HCT-116 p53 Agonism Beta-lactamase Assay, Ratio, Phase 2 (AID 2283592)
Method in brief: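 In this cell-based reporter format, HCT116 cells were dosed with chemicals delivered from DMSO by 217-fold dilution and incubated 16 h at 37C. Emission at 460 and 530 nm after 2 h CCF4-AM loading provided the ratio, fitted upward versus DMSO.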

[13] = target: Cellular tumor antigen p53 (Homo sapiens) (UniProt P04637); assay: TOX21_p53_BLA_p3_ratio: Tox21 HCT-116 p53 Agonism Beta-lactamase Assay, Ratio, Phase 3 (AID 2283596)
Method in brief: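 HCT116 p53-bla cells (4000/well) given compound in DMSO (217-fold dilution) after 5 h, incubated 16 h at 37C. CCF4-AM substrate 2 h at room temperature; 460/530 nm emission ratio, gain fitted against DMSO.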

[14] = target: Cellular tumor antigen p53 (Homo sapiens) (UniProt P04637); assay: TOX21_p53_BLA_p5_ratio: Tox21 HCT-116 p53 Agonism Beta-lactamase Assay, Ratio, Phase 5 (AID 2283599)
Method in brief: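 HCT-116 cells carrying a p53-inducible beta-lactamase reporter were seeded at 4000 cells/well and dosed after 5 h with compound in DMSO (217-fold dilution). After 16 h at 37C, CCF4-AM substrate was added for 2 h, and the 460/530 nm emission ratio was scored as gain-of-signal versus DMSO.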

[15] = TOX21_p53_BLA_p5_viability: Viability Assessment in the Tox21 HCT-116 p53 Agonism Beta-lactamase Assay, Phase 5 (AID 2283600)
Method in brief: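 Compounds, pinned from DMSO at 217-fold dilution, were left on the cells for 16 h. The viability endpoint was ATP content measured by CellTiter-Glo luminescence, where falling signal reflects cytotoxicity.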

[16] = target: Hepatocyte nuclear factor 3-beta (Homo sapiens) (UniProt Q9Y261); assay: ATG_FoxA2_CIS: Attagene CIS-FACTORIAL HepG2 Assay for human Forkhead box A2 (FOXA2) (AID 2282942; active = hit-call score of the fitted dose curve at least 0.9, where 1 is the maximum; inactive = score below 0.9); settings: HepG2 cis-reporter transcription factor activity, 24 h; actives raise or lower the signal
Method in brief: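 HepG2 transiently transfected with a multiplexed cis-promoter reporter library read endogenous FOXA2 activity. After 24 h compound exposure, reporter mRNA was quantified by RT-PCR, HpaI digestion and capillary electrophoresis. Bidirectional fit against DMSO.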

[17] = target: Heat shock factor protein 1 (Homo sapiens) (UniProt Q00613); assay: ATG_HSE_CIS: Attagene CIS-FACTORIAL HepG2 Assay for human Heat Shock Transcription Factor 1 (HSE) (AID 2282953; active = hit-call score of the fitted dose curve at least 0.9, where 1 is the maximum; inactive = score below 0.9); settings: HepG2 HSE cis-reporter, Attagene RNA transcription; actives raise or lower the signal
Method in brief: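 HepG2, transient MRTU transfection, cis-promoter reporters (endogenous TF activity). 24 h compound. RNA → oligo(dT) RT → PCR → 6-FAM primer extension → HpaI cut → CE. Bidirectional fit vs DMSO.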

[18] = target: Cellular tumor antigen p53 (Homo sapiens) (UniProt P04637); assay: ATG_p53_CIS: Attagene CIS-FACTORIAL HepG2 Assay for human p53 Transcription Factor (AID 2282994; active = hit-call score of the fitted dose curve at least 0.9, where 1 is the maximum; inactive = score below 0.9); settings: HepG2 p53 cis-element reporter, Attagene mRNA; actives raise or lower the signal
Method in brief: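 Using HepG2 hepatoma cells carrying cis-acting multiplexed reporters, mRNA induction is detected after a 24 h exposure. Gain- and loss-of-signal responses are fitted relative to DMSO-treated cells.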

[19] = target: Cellular tumor antigen p53 (Homo sapiens) (UniProt P04637); assay: TOX21_p53_BLA_p4_ratio: Tox21 HCT-116 p53 Agonism Beta-lactamase Assay, Ratio, Phase 4 (AID 2283601)
Method in brief: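 HCT116 cells carrying an inducible beta-lactamase reporter were plated at 4000 cells/well, rested 5 h, then exposed to compounds in DMSO (217-fold dilution) for 16 h at 37C. CCF4-AM substrate was loaded 2 h at room temperature; 460/530 nm emission ratio scored gain-of-signal versus DMSO.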

[20] = target: Hypoxia-inducible factor 1-alpha (Homo sapiens) (UniProt Q16665); assay: ATG_HIF1a_CIS: Attagene CIS-FACTORIAL HepG2 Assay for human Hypoxia Inducible Factor 1 (HIF1A) (AID 2282951; active = hit-call score of the fitted dose curve at least 0.9, where 1 is the maximum; inactive = score below 0.9); settings: HepG2 Attagene cis-factorial HIF1a reporter transcription; actives raise or lower the signal
Method in brief: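 HepG2 cells transiently transfected with multiple cis-regulated reporter transcription units measure endogenous transcription factor activity. After 24 h exposure, reporter mRNA is quantified by RT-PCR with 6-FAM labelling, HpaI digestion and capillary electrophoresis. Bidirectional fitting against DMSO.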

Measured: AC50

Signal transducer and activator of transcription 3 (Homo sapiens), sequence (P40763 whole entry, looked up): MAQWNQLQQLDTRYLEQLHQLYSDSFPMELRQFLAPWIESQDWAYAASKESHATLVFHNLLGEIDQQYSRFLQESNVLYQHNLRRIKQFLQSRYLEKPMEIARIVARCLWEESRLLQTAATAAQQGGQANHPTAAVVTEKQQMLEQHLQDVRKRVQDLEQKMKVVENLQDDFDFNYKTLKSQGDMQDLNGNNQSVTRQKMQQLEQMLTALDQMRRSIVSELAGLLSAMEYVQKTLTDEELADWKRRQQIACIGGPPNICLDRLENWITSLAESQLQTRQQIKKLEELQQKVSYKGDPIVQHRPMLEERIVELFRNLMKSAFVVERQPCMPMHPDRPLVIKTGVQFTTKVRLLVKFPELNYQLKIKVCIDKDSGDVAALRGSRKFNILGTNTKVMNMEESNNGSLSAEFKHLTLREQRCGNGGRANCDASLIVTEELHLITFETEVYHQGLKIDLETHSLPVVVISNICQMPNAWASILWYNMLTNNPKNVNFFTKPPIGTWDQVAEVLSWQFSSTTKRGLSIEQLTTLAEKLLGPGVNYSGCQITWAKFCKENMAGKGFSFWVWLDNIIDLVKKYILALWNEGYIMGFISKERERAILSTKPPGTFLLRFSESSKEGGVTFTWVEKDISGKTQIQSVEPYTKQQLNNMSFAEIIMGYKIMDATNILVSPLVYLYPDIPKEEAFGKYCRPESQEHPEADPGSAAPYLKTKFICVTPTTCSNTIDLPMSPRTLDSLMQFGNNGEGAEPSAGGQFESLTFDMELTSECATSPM
Hepatocyte nuclear factor 4-alpha (Homo sapiens), sequence (P41235 whole entry, looked up, the tested form may be a part): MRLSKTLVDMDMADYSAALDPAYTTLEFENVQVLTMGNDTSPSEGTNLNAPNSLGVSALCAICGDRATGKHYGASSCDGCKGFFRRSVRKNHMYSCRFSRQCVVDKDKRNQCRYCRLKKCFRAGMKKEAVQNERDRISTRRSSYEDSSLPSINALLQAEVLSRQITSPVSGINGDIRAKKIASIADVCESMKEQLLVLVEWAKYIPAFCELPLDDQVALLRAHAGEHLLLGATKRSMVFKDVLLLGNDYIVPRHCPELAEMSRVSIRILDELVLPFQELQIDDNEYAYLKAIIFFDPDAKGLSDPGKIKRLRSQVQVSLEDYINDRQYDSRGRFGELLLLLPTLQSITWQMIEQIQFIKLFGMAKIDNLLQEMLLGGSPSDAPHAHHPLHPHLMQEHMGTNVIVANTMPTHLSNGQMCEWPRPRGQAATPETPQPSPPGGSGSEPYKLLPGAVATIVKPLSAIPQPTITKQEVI
human Peroxisome Proliferator-activated Receptor alpha (PPARa), PPARA (gene 5465), sequence (Q07869 whole entry, looked up, the tested form may be a part): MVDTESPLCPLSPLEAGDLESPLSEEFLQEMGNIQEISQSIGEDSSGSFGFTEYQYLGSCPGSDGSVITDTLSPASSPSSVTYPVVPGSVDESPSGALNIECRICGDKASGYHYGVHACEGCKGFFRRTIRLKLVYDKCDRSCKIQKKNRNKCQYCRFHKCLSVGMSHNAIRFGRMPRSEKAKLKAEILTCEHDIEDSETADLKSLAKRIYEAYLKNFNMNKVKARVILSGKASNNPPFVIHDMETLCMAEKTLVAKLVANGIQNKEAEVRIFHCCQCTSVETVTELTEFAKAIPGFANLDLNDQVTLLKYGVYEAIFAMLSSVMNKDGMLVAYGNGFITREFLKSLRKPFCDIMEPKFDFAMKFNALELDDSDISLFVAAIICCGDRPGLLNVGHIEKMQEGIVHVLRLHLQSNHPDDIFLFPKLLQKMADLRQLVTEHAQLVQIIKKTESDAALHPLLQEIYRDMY
Hepatocyte nuclear factor 3-beta (Homo sapiens), sequence (Q9Y261 whole entry, looked up): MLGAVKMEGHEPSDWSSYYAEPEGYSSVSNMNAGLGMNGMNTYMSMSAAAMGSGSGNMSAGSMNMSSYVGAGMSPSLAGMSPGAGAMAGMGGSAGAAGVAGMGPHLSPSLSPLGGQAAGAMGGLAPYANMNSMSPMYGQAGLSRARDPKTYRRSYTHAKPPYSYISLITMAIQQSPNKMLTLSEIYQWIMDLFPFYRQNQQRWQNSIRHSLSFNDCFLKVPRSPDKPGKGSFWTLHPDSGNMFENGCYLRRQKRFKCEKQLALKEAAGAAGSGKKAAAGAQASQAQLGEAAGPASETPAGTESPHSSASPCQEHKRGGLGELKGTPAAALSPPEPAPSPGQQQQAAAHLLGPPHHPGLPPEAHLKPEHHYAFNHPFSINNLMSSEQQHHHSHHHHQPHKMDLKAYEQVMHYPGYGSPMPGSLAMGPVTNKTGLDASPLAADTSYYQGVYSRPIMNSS
Cellular tumor antigen p53 (Homo sapiens), sequence (P04637 whole entry, looked up): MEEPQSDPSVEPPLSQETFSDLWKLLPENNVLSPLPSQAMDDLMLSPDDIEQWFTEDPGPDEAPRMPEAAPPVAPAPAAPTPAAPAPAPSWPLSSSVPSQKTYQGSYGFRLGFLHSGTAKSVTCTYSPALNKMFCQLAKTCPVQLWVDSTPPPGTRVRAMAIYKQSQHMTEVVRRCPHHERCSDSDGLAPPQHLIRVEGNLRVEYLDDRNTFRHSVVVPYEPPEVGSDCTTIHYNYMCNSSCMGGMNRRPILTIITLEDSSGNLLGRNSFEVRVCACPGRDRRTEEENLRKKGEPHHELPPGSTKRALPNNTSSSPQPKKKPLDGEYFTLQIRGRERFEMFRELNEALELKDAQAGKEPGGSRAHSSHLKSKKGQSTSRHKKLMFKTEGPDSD
Paired box protein Pax-6 (Homo sapiens), sequence (P26367 whole entry, looked up): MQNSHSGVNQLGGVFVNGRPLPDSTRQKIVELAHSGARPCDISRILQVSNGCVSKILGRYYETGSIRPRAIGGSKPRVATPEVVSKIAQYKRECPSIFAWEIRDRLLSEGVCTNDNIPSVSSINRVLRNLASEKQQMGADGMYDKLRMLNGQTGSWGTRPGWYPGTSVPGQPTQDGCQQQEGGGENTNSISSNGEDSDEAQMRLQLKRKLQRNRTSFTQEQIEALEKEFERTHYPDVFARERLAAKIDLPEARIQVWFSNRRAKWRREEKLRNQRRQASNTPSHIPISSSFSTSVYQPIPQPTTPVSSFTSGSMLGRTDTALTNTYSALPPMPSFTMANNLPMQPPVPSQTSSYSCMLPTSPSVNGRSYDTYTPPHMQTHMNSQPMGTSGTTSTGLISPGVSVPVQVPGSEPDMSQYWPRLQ
Heat shock factor protein 1 (Homo sapiens), sequence (Q00613 whole entry, looked up): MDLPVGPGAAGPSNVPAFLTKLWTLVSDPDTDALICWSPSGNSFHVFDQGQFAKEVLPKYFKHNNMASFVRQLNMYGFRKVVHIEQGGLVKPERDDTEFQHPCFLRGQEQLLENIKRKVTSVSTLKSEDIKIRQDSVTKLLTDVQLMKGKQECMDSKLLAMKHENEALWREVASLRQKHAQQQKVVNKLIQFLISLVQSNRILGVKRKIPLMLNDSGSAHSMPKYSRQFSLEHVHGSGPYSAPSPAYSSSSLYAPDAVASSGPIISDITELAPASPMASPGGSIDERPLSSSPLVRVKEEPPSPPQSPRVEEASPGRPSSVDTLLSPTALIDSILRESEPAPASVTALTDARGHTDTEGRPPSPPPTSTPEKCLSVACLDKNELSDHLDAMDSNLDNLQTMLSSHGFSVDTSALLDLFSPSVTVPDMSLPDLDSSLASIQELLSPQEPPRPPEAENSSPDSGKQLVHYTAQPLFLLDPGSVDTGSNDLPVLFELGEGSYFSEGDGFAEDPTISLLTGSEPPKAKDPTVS
Hypoxia-inducible factor 1-alpha (Homo sapiens), sequence (Q16665 whole entry, looked up): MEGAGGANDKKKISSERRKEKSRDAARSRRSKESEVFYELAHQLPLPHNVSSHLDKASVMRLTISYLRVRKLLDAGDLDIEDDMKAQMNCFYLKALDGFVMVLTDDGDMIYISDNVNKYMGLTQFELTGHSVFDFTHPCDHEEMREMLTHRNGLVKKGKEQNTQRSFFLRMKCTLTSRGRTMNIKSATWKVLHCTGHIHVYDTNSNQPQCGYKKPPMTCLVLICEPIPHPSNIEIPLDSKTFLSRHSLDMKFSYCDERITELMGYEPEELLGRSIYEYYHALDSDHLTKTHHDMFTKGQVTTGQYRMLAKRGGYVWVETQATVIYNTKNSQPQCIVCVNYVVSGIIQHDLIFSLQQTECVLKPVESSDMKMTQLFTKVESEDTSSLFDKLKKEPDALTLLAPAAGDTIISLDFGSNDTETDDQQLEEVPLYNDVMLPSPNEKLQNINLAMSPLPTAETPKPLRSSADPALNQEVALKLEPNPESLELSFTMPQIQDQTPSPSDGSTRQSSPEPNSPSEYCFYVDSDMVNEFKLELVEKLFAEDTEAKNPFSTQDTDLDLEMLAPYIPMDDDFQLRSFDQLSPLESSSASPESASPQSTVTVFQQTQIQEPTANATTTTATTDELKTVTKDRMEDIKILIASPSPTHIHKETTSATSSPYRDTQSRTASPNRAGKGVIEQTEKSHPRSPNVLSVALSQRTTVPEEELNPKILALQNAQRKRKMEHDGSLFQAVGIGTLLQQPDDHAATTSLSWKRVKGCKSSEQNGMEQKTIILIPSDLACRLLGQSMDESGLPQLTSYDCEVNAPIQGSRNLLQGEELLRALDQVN
Myc proto-oncogene protein (Homo sapiens), sequence (P01106 whole entry, looked up): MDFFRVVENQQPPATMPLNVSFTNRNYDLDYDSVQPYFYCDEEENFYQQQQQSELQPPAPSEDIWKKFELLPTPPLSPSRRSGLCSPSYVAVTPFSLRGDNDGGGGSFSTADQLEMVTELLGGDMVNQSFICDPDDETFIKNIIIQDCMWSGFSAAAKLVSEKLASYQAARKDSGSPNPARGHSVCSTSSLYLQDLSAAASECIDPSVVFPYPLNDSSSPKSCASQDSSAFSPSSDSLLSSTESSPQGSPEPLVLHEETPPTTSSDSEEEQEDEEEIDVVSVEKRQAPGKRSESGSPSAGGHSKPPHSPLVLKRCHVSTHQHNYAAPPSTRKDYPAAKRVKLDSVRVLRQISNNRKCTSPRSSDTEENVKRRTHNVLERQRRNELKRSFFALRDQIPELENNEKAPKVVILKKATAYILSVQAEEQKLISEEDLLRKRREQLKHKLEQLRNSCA

C=Cc1cccc(CCl)c1
active: [1] 100 µM | [9] 22.4 µM
not listed: [16] | [17] | [18] | [19] | [20]
inactive: all other assays above

O=C(O)CCCc1ccc(N(CCCl)CCCl)cc1
active: [18] 54.7 µM | [12] 64.5 µM and 68.4 µM and 32.3 µM | [13] 43.5 µM and 42.8 µM and 23 µM | [14] 62.6 µM and 64.8 µM and 27.3 µM | [19] 71 µM
inactive: [16] | [17] | [2] | [4] | [5] | [6] | [7] | [9] | [10] | [15] | [19]

ClCCCCCCCl
inactive: [16] | [1] | [20] | [2] | [3] | [4] | [7] | [8] | [9] | [10]

CC1(C)C(=O)NC(=O)NC1=O
not listed: [8] | [10] | [19]
inactive: all other assays above

Nc1ccc(Cl)c(Cl)c1
not listed: [1] | [3] | [5] | [6] | [8] | [13] | [15] | [20]
inactive: all other assays above
